# Compound activity (PubChem)
# MITF inh: blocks human microphthalmia-associated transcription factor | O75030 | AlphaScreen MITF homodimerization, bead proximity signal | inhibition, % at 2.6 µM | 650,000 tested, 0.91% active | AID 1259374; in the data active means inhibition above about 50%;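 further: 0% = vehicle wells with protein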
# FBW7 act: human FBW7 E3 ligase activation, primary screen. normalized activity (activation), % at 26.1 µM. AID 1259310. AlphaScreen FBW7–phospho-cyclin E peptide binding, activator screen. 650,000 tested, 0.13% active. Q969H0; in the data active means normalized activity above about 1.9%;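 further: purified mutant Fbw7 with reduced substrate affinity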
# TEAD-YAP block: TEAD-YAP interaction inhibition | HEK-TIYL cells, TEAD-Gal4/YAP UAS-luciferase luminescence | 640,000 tested, 1.4% active | AID 1259422 | inhibition, % at 9.12 µM; in the data active means inhibition above about 32%;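 further: 0% = median of test compound wells and 100% = reference inhibitor wells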
# GPR151 ag: activates the human receptor GPR151. Q8TDV0. PathHunter beta-arrestin GPR151 cells, luminescence. activation, % at 11.2 µM. 650,000 tested, 1% active. AID 1508602; in the data active means activation above about 4.9%;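 further: 0% = median of compound wells and 100% = cells with positive control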
# Target sequence (Q8TDV0 whole entry, looked up): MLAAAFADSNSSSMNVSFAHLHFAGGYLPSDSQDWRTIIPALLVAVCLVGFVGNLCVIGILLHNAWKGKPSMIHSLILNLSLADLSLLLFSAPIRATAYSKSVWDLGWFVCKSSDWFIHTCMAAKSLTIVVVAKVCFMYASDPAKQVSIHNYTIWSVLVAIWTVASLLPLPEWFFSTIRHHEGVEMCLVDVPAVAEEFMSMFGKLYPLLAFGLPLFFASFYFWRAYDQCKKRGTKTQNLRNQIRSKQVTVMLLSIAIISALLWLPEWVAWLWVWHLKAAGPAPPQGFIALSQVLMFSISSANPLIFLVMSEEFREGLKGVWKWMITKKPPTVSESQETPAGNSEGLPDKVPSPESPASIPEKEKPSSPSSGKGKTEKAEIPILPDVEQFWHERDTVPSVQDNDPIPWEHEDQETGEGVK
# MITF confirm: confirmation of human MITF inhibitors. shares compounds with MITF inh. AlphaScreen MITF homodimerization, biotin/His-MITF beads. 4,700 tested, 16% active. inhibition, % at 2.6 µM;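 active means inhibition above a cutoff derived from the DMSO control wells, cut at about 28% in these data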;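 further: 0% = MITF dimer wells with DMSO only; inhibitors lower the bead chemiluminescence by keeping MITF from dimerizing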
# AlphaScreen DR: optically interferes with AlphaScreen signal in dose response; shares compounds with MITF inh; AlphaScreen optical interference counterscreen, cell-free; IC50, µM; 480 tested, 6% active; AID 1259373; call rule not given here
# AS interf ctr: optically interferes with AlphaScreen signal; inhibition, % at 2.6 µM; AID 1259376; 4,700 tested, 7.6% active; LysRS AlphaScreen counterscreen, signal interference, triplicate; shares compounds with MITF inh;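 active means inhibition above a cutoff derived from the DMSO control wells, cut at about 30% in these data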
# * = called active by the depositor; nt = no result given; ! = a repeat was not active. Shown are actives, neighbours in structure and some others; about 3.4% of the full set was active somewhere.
SMILES,MITF inh,FBW7 act,TEAD-YAP block,GPR151 ag,MITF confirm,AS interf ctr,others
O=C(Nc1ccc(Br)cc1)C1C2CCCCC21 (stereo not drawn),3,1,-66,-1,nt,nt,
CCC(C)c1ccccc1OCCOCCN1CCOCC1 (stereo not drawn),76*,0,5,0,-9,-5,
O=C(CC1(c2ccccc2)CC(=O)N(CC2CCCCC2)C1=O)N1CCCC1 (stereo not drawn),-2,0,0,0,nt,nt,
COc1ccccc1NC(=O)CC(NCc1ccccn1)C(=O)O (stereo not drawn),100*,0,-6,1,106*,100*,
CCOC(=O)CCCCC(=O)c1[nH]c(=O)n(C(=O)c2ccccc2)c1C,89*,-2,-5,0,115*,98*,
O=P(O)(O)O[C@@H]1[C@H](O)[C@H](O)[C@@H](OP(=O)(O)O)[C@H](OP(=O)(O)O)[C@H]1O,54*!,nt,nt,3,4,2,
Cc1ccc(Nc2nc(-c3ccc(C)cc3)nc3ccccc23)cc1,12,0,7,-2,nt,nt,
CCC(=O)N1c2c(C)cc(C)cc2-c2c(ssc2=S)C1(C)C,26,-1,6,1,nt,nt,
COc1cc(OC)cc(C(=O)N2CCN(Cc3ccccc3C(F)(F)F)CC2)c1,62*,0,2,2,-3,-2,
N#C/C(=C\C=C\c1ccco1)C(N)=S,65*,-1,0,-1,60*,87*,
O=C(CN1CCN(Cc2ccccc2)CC1)N1CCCc2ccccc21,72*,0,19,-2,-3,2,
O=P(OCCN1CCOCC1)(c1ccccc1)c1ccccc1,57*,0,-1,2,6,11,
NC(CCC(=O)OC1CCCCC1)C(=O)OC1CCCCC1 (stereo not drawn),-2,0,7,0,nt,nt,
COc1ccc(CN2CCN(Cc3cccc(F)c3)CC2)c(OC)c1,85*,1,-2,-2,4,14,
COC(=O)N[C@H]1C[C@H]2C(=O)N[C@@H](Cc3ccccc3)C(=O)N2C1,-15,0,-1,-2,nt,nt,
Cc1cccc(N2C(=O)NC(=O)/C(=C\c3ccc(OCC(=O)O)c(Cl)c3)C2=O)c1C,12,0,8,2,nt,nt,
Cc1ncc2c(c1CNC(=O)Cc1cccs1)CCN(C(=O)C1(C)CCCCC1)C2,74*,0,7,-1,15,10,
CCOC(=O)C1=C(C)NC(=O)NC1c1ccc(OCc2ccccc2)cc1 (stereo not drawn),3,0,-17,-1,nt,nt,
O=[N+]([O-])c1ccc(-c2cnc(N/N=C/c3cccc([N+](=O)[O-])c3)nc2)cc1,-1,0,-1,1,nt,nt,
COc1cc(CN2CCC(Cn3c(C)nc4ccccc43)CC2)cc(OC)c1,59*,0,9,0,8,16,
Cc1nc(NCCCN(C)C)c2c3c(sc2n1)CCCC3,51*,0,-8,-1,14,13,
O=C(NCc1ccccn1)c1cccc(OC2CCN(Cc3ccc(CO)o3)CC2)c1,8,0,9,-1,nt,nt,
CCOc1ccc(S(=O)(=O)NC2CCCCC2)cc1-c1nc2c(C(C)(C)C)nn(C)c2c(=O)[nH]1,77*,0,-3,-1,9,10,
O=C(NC(c1ccccc1)c1ccccc1)N1CCC(Cn2cnc3ccccc32)CC1,56*,0,3,0,5,12,
Cc1cccc(N(CCN2C(=O)c3cccc4c(Br)ccc(c34)C2=O)C(=O)c2cccc([N+](=O)[O-])c2)c1,10,0,-9,1,nt,nt,
SMILES,MITF inh,FBW7 act,TEAD-YAP block,GPR151 ag,MITF confirm,AS interf ctr,others
COC(=O)Oc1c(Br)cc2sc(=O)oc2c1Br,5,0,-2,0,nt,nt,
COc1cc(OC)c(OC)cc1CN1CCN(Cc2ccc(C)cc2)CC1,63*,0,1,1,71*,16,AlphaScreen DR=>5.8
O=C1NC2=C(C(=O)CCC2)C(c2ccccc2F)N1 (stereo not drawn),-2,0,12,5,nt,nt,
O=C(c1ccccc1F)N(Cc1ccccc1)c1ccccn1,71*,0,11,0,8,18,
Fc1ccccc1CN1CCN(Cc2cccc(Oc3ccccc3)c2)CC1,72*,0,-6,0,6,3,
Cc1cc(-n2c(SCc3cc(=O)n4cc(Cl)ccc4n3)nc3ccsc3c2=O)ccc1Cl,5,0,2,1,nt,nt,
Cc1ccc(S(=O)(=O)NCCOC23CC4CC(CC(C4)C2)C3)cc1C,-15,0,-11,1,nt,nt,
O=[N+]([O-])c1ccccc1CN1CCN(S(=O)(=O)Cc2ccccc2)CC1,70*,1,12,1,12,18,
Cc1cccc(OCCN2c3cccc4cccc(c34)S2(=O)=O)c1,-7,0,-13,1,nt,nt,
CCNc1nc(C)cc(Nc2ccc3c(c2)OCO3)n1,5,0,-34,0,nt,nt,
O=[N+]([O-])c1ccc(S(=O)(=O)N2CCN(Cc3cccc(Cl)c3)CC2)cc1,64*,0,8,0,9,11,
CCOC(=O)c1ccc(Oc2nc(N(C)C)nc(N(C)C)n2)cc1,54*,0,-10,1,3,7,
CCOc1ccc(NC(=O)CCN2CCC(C(N)=O)CC2)cc1,-1,0,8,0,nt,nt,
CNCCCOc1ccc(C)cc1OC,52*,0,-4,2,-2,2,
O=C(c1ccncc1)N1CCN(Cc2ccccc2[N+](=O)[O-])CC1,78*,0,-6,-1,74*,-10,AlphaScreen DR=>6.1
Cc1ccc(Cn2nnc3c(=O)[nH]c(C4CCCN(C(=O)C(C)(C)C)C4)nc32)cc1 (stereo not drawn),67*,0,3,-1,1,9,
CCCc1noc2c1/C(=N\OC(C)=O)CC(C)(C)C2,-11,0,-7,0,nt,nt,
O=[N+]([O-])c1ccc(Cl)c(S(=O)(=O)N2CCN(Cc3ccccc3)CC2)c1,13,0,7,1,nt,nt,
CCN(Cc1ccccc1)C1CCN(Cc2ccccn2)CC1,59*,0,4,-1,-10,0,
CCOC(=O)c1c(NC(=S)N2CCN(S(C)(=O)=O)CC2)sc2c1CCCC2,69*,0,5,1,11,7,
O=[N+]([O-])c1ccccc1CN1CCC(N2CCCCCC2)CC1,79*,0,6,0,4,0,
COc1ccccc1-n1c(SCC(=O)NNC=O)nnc1-c1ccc(C)cc1,84*,0,-46,-2,5,8,
O=C(Nc1c2c(nn1-c1ccc([N+](=O)[O-])cc1)CS(=O)(=O)C2)c1ccccc1Br,8,0,5,1,nt,nt,
O=Cc1cccn1-c1ccc(C(=O)O)cc1,67*,0,-4,1,64*,-5,AlphaScreen DR=>6.5
Cc1ccc(O)c(NC(=O)c2cc3ncc(Br)cn3n2)c1,13,1,-10,-1,nt,nt,
COc1ccc(CN2CCN(Cc3ccccc3C(F)(F)F)CC2)c(OC)c1,78*,0,7,0,16,14,
CS(=O)(=O)N(CC(=O)Nc1ccc(F)cc1F)c1ccc(F)c(Cl)c1,7,0,2,0,nt,nt,
S=c1[nH]nc(-c2ccco2)n1/N=C/C=C/c1ccco1,73*,-1,-8,-1,33*,2,AlphaScreen DR=>6.5
CCOC(=O)Cn1c(=O)c2c(nc3n(-c4ccccc4)c(-c4ccccc4)cn23)n(C)c1=O,-9,0,-4,-2,nt,nt,
O=C1N[C@@H](Cc2ccc(Cl)cc2)C(=O)N2CCN(Cc3ccccc3)C[C@H]12,-1,0,7,2,nt,nt,
